The campaign covered roughly 68,000 compounds. About 2,700 (4%) showed an effect of 50% or more. The sample holds strong results, similar compounds and a random draw of the others, so the mix is not that of the screen.
tested on: Plasmodium berghei; experiment: Screen against P. berghei liver stage (PbLuc), transformed with Luciferase, at 2uM; assay type: functional, HepG2; conditions: tested at 2 uM

Structure (SMILES) | INHIBITION
Cc1nn(C)c(C)c1CN(C)C(C(=O)O)c1ccc(F)cc1F (stereo not given) | 13.99%
Cc1ncccc1C(=O)Nc1cccc(Cn2ccccc2=O)c1 | 45.67%
COC(=O)c1ccc(CN2CCC(c3n[nH]c(C)n3)CC2)s1 | -54.89%
CNC(=O)COc1cccc(CNCc2c(C)noc2C)c1 | -16.18%
Cc1cc(NC(=O)c2ccc(CN3CC[C@H](O)C3)cc2)ccc1F | 82.91%
COCCN1C(=O)CCC12CCC(NCc1nccs1)CC2 (stereo not given) | 75.66%
O=C(c1ccc(S(=O)(=O)NCC(F)F)cc1)N1C[C@H]2CNC[C@H]2C1 | 57.75%
O=C(NCC(O)(c1cccs1)C1CC1)NC1CCCCC1 (stereo not given) | -11.54%
Cc1ccc(C)n1-c1ccc(C(=O)NCCNc2ncccn2)cc1 | 1.61%
Cc1cc(C2CCCN(C(=O)COc3cc(C)on3)C2)n[nH]1 (stereo not given) | 60.64%
O=C(c1cccnc1)N1CCCC1c1cc[nH]n1 (stereo not given) | 40.31%
CN1CC(C(=O)NCc2cccnc2OCC(F)(F)F)CC1=O (stereo not given) | 9.21%
COc1ccccc1Nc1nc2c(s1)C(=O)CN(C(=O)CC(C)C)C2 | 2.6%
Cc1nc2cc(=O)[nH]n2c(C)c1CNC(=O)c1cnn(C(C)(C)C)c1 | -46.8%
COc1ccc(C2=CCN(C(=O)C3CCC3)CC2)cc1 | -17.31%
CCCS(=O)(=O)N1CCCN(CCCOC)CC1 | -14.94%
CCc1ccc(CC)c(NCc2cnc(N3CCOCC3)nc2)c1 | -64.63%
CCC(=O)Nc1ccc2c(c1)C1(CCOCC1)CN2CCF | -24.5%
CS(=O)(=O)N[C@H]1CCO[C@]2(CCN(C(=O)c3ccccn3)C2)C1 | 36.75%
Cc1ccc(CNC(=O)Cn2nc(-c3ccc(F)cc3)oc2=O)cc1F | 1.6%
CCS(=O)(=O)N1CCC(Nc2ccc(C#N)cc2F)CC1 | 1.36%
CN(C)c1ccc(NC(=O)C2CN(Cc3ccccc3)CCO2)cn1 (stereo not given) | 12.94%
O=C1CC(NS(=O)(=O)c2ccc(F)c(Cl)c2)CN1 (stereo not given) | -15.08%
O=C1[C@@H]2CCN(Cc3ccncc3)C[C@@H]2OCCN1c1ccccc1 | 2.71%
CC(C)c1[nH]c2ncccc2c1CN1CCC(O)CC1 | 14.73%

Structure (SMILES) | INHIBITION
Cc1cc(CC(=O)NCC(O)c2ccc(OC(F)F)cc2)n[nH]1 (stereo not given) | 17.94%
CNc1ccc(Cl)cc1C(=O)N1CCC(Cn2cc(CN)nn2)CC1 | 3.72%
Cc1c(Br)cc2c(c1C)OCC(N(C)C)C2=O (stereo not given) | -5.64%
COCCN1CCCC(c2cncc(Oc3ccccc3OC)n2)C1 (stereo not given) | 41.56%
CC(C)N(CC(N)=O)C(=O)c1cnc(-c2ccc3c(c2)OCO3)s1 | 75.8%
O=C(CCC(=O)N1CCCC1c1ccsc1)N1CCOCC1 (stereo not given) | -26.92%
CC(C)OCCN1CCC(C(=O)c2cc(F)ccc2F)CC1 | 50.76%
O=C1COC2(COCCN(c3cnccn3)C2)CN1c1cccc(F)c1 (stereo not given) | 50.81%
CC(=O)N1CCS(=O)(=O)[C@@H]2CCN(S(=O)(=O)CC(C)C)CC[C@@H]21 | -12.76%
Cc1cnccc1CN(C)Cc1c[nH]nc1-c1ccc(F)cc1F | 51.39%
COCCC(=O)N1CC[C@H]2O[C@@H](C)C[C@H]2C1 | 26.31%
CNc1ccccc1C(=O)N(C)CCc1ccccc1 | -88.87%
CCC[C@H]1CN(S(=O)(=O)c2c(C)noc2C)C[C@@H]1N | 51.31%
Cc1noc(C)c1CNC(=O)N1CCN(CC2CC2)CC1 | -20.36%
CN(C)c1nccc(N2CCO[C@H]3CN(Cc4ccsc4)C[C@H]32)n1 | -33.63%
CCc1nnc(Nc2cccc(C3CCCN(CC(C)(C)C)C3)n2)s1 (stereo not given) | 53.05%
Cc1cc(C[S+]([O-])CC(=O)Nc2c(C)cccc2C)no1 (stereo not given) | 51.21%
CCN1CCCC1CN(Cc1ccon1)CC1CCN(CCOC)CC1 (stereo not given) | 55.66%
OC(COCc1cccs1)CSc1nnc2ccccn12 (stereo not given) | 45.82%
CCN(C)Cc1cccc(CNC(=O)CSCc2ccncc2)c1 | -56.58%
COC(=O)CNC(=O)c1scnc1C | -7.24%
COc1cc(S(=O)(=O)N2CCCc3ccccc32)cc(C(=O)O)c1OC | 56.72%
O=C(N[C@H]1CN(Cc2ccsc2)[C@@H]2CCCO[C@H]12)C1CC1 | -1.33%
COc1ccc(CCN2C(=O)O[C@@H]3CN(C4CCOCC4)C[C@@H]32)cc1 | 1.42%
Cc1ccccc1CN1CCCC1c1cccc(Nc2nccs2)n1 (stereo not given) | 15.61%

Structure (SMILES) | INHIBITION
COc1cccc(OCCc2cncc(C(N)=O)c2)c1 | -18.52%
CNC(=O)CC1CC2(CCN(c3ncccn3)CC2)c2ccccc21 (stereo not given) | 2.87%
Cc1cc(C(=O)N2CCn3cc(CN4CCOCC4)nc3C2)no1 | 22.68%
Cc1ccc(CN2CCC(n3cc(CN4CCC(O)CC4)nn3)CC2)s1 | 35.7%
Cc1ccc(CN2CCCn3nnc(COCCN(C)C)c3C2)s1 | 23.14%
Cc1ccc(CNC2CC3(CCN(CCO)CC3)c3ccccc32)s1 (stereo not given) | 47.05%
O=C(NC1CC1)[C@H]1CC[C@@H]2[C@@H](CCN2c2ncc(F)cn2)O1 | 1.07%
Cc1ccoc1C(=O)N1CCn2cc(CN3CCCC3)nc2C1 | 37.2%
Cc1cncc(C2CCCN(CC3CCC3)C2)n1 (stereo not given) | 50.63%
Fc1ccccc1C1(CNC2CCOC3(CCOCC3)C2)CCCC1 (stereo not given) | -27.61%
COc1ccc(C(CC(=O)O)NC(=O)c2cc(C)on2)cc1 (stereo not given) | 73.09%
Cc1cc(C(=O)N2C[C@@H](C(=O)O)[C@H](C(C)C)C2)cs1 | -3.66%
Cc1nccn1C1CCCN(C(=O)CCc2nc(C(C)C)no2)C1 (stereo not given) | 21.71%
COc1ccc2c3c1CN(C(C)=O)CC3=CC(C)(C)CO2 | 22.01%
Cc1cccc(COC[C@@H]2CC[C@H]3[C@H](CCN3C(=O)CC3CC3)O2)n1 | 51.72%
O=C1CN(C(=O)CN(CC2CCC2)CC(F)(F)F)CCN1 | 19.92%
COc1cc(COCC2CCN(Cc3ccccn3)CC2)cc(OC)c1 | 5.98%
NC(=O)c1cccc2nc([C@H]3CCN(Cc4ccccc4F)C3)[nH]c12 | 18.87%
CCc1ncc2c(n1)CN(c1nnc(C)c(C)c1C#N)CC2 | 23.43%
CN(CCc1ccccn1)c1cc(N2CCCCC2)ncn1 | 26.74%
CCCNc1ncc(CN2CCN(C)C(=O)C2C)cn1 (stereo not given) | -29.46%
CCN(CC1CCOC1)C(=O)c1cccnc1N1CCOCC1 (stereo not given) | 53.03%
COCCNc1nc2c(c(NCC3CCOC3)n1)CCNCC2 (stereo not given) | 58.53%
O=c1ccc(-c2cccs2)nn1CN1CCOC(c2ccccc2)C1 (stereo not given) | -30.87%
Cc1nc(NCCO)cc(C(C)Cn2nc(C)c(C)c2C)n1 (stereo not given) | -16.2%

Structure (SMILES) | INHIBITION
O=C(Cc1ccccn1)N1CCc2ncnc(N3CCCC3)c2CC1 | -3.19%
COc1cc(-n2cccc2)c(Cl)cc1C(=O)NS(C)(=O)=O | 1.06%
Cc1ccc(CN2CCC3(CCC(C(=O)N(C)C)O3)CC2)o1 (stereo not given) | 5.14%
Cc1ccc(CNCC2CNc3cc(C)nn3C2)cn1 (stereo not given) | 4.19%
Cc1cc(CN(C)C(=O)CN2CC3(CCNCC3)OC2=O)n(C)n1 | 24.12%
CCC[C@@H](NC(N)=O)C(=O)N1Cc2ccccc2-c2ccccc2C1 | -9.87%
COCC(=O)N1CCC(c2cc3ncccc3c(O)n2)CC1 | 19.89%
Cn1cnnc1S(=O)(=O)C1CCN(C(=O)c2cccs2)CC1 | 25.55%
O=C(c1cccnc1O)N(Cc1cccs1)CC1CCCO1 (stereo not given) | 64.9%
CCCN(C)S(=O)(=O)N1CCCC1c1ccco1 (stereo not given) | -3.57%
Cc1nn(-c2ccccc2)cc1C(=O)N1CCCC(n2cccn2)C1 (stereo not given) | 11.1%
CC(C)CN1CCNC(=O)C12CCN(S(=O)(=O)c1ccc(F)cc1)CC2 | 55.66%
O[C@H]1Cc2ccccc2[C@H]1Nc1ncccc1C(F)(F)F | -12.95%
Cc1ccc(CN2CC[C@H]3[C@H]2CC(=O)N3c2ccsc2)o1 | 43.05%
Cc1nc(C)c(CC(=O)N2C[C@H]3CC[C@@H](C2)N(CC2CC2)C3)s1 | -38.36%
CS(=O)(=O)N(Cc1ccon1)c1ccc2c(c1)OCO2 | 37.25%
Cc1n[nH]cc1CNCc1cccc(OCC(F)(F)F)c1 | 36.91%
Cc1nn(CC(=O)Nc2ccc(F)cc2)c(N)c1C#N | 58.12%
Cc1ccc(C2c3c(n[nH]c3C)N=C3COC(=O)C32)cc1C (stereo not given) | 28.23%
O=C(c1cnnn1-c1ccccc1)N1CCCC(c2ccn[nH]2)C1 (stereo not given) | -44.17%
Cc1c[nH]c(C2CCCN(Cc3ccccc3C(=O)O)C2)n1 (stereo not given) | -2.35%
CC(NC(=O)N1CCC(OCc2ccccc2)CC1)c1nncn1C (stereo not given) | 29.11%
CCn1nc(C)c2ncnc(N(C)Cc3ccco3)c21 | 46.92%
Cc1ncsc1CNC(=O)N1CCN(Cc2ccccc2)CC1C (stereo not given) | 51.4%
COc1nc2ccn(CCc3scnc3C)c(=O)c2cc1C#N | 0.31%
